Activity calls are given as the source filed them. Calls come from the whole dose curve; as a rule, active = well fitted curve in the direction sought with a large enough effect in the repeat runs; inconclusive = weak or mixed curves; inactive = flat fitted curve, though single readings scatter.
Assay: qHTS assay to test for compound auto fluorescence at 590 nm (red) in HepG2 cells (AID 720674)
Conditions: HepG2 autofluorescence, red 540/590 nm, 1 h; series mostly up to 91.3 µM; fluorescence, relative to Rose Bengal: at the top concentration
Description: U.S. Tox21 Program National Center for Advancing Translational Sciences [NCATS] NIH Chemical Genomics Center [NCGC] U.S. Environmental Protection Agency [EPA] National Institutes of Environmental Health Sciences [NIEHS] National Toxicology Program [NTP] U.S. Food and Drug Administration [FDA] Tox21 Assay Overview: Compound auto fluorescence often interferes with screening of the compound library against various biological targets and signaling pathways. Some of these compounds may have fluorophoric properties. Such properties may interfere with the assay outputs resulting in false positives and/or negatives. To decrease such complications and ensure the compound activities are relevant in terms of biological response, the Tox21 10K compound library was screened for auto fluorescence. From the fluorophores used as reporter signals in our screening assays, the auto fluorescence equivalencies of compounds against three fluorophores have been evaluated: Triamterene, Fluorescein and Rose Bengal sodium for blue, green and red fluorescence, respectively. The fluorescence intensities were measured using Excitation/Emission wavelengths at 405/460nm, 485/535nm and 540/590nm for blue, green and red labels, respectively. This assay includes the red fluorescence data.
Tox21 Assay Protocol Summary: 2,000 HepG2 cells in 5 uL of culture medium (MEM containing 10% FBS) per well were dispensed into black wall/clear bottom 1536-well plates using a Multidrop Combi Dispenser (ThermoFisher Scientific, Waltham, MA). The assay plates were incubated overnight at 37 C to allow cell attachment to the well bottom, followed by the transfer of 23 nL compound or DMSO vehicle by a pintool work station (Kalypsys , San Diego, CA). After the assay plates were incubated for 1 hr at 37 C and 5% CO2, fluorescence intensities in the assay plates were measured by an Envision (PerkinElmer, Shelton, CT) plate reader using three labels for measuring blue, green and red fluorescence at […] 460, 535 and 590 nm respectively.
% is set by controls: 0 for no effect and ±100 for the full control effect.

Row | SMILES | fluorescence, relative to Rose Bengal | outcome
1 | Cc1cccc(C)c1NC(=O)c1cc(S(N)(=O)=O)c(Cl)cc1O | -0.583% [at 46 µM] (inactive) | –
2 | CC1=CC[C@@H]2C[C@H]1C2(C)C | -0.0358% [at 18.6 µM] (inactive) | –
3 | COc1ccc(-c2cc(=S)ss2)cc1 | -0.0163% [at 46 µM] (inactive) | –
4 | Cc1ccc(Nc2c(F)cccc2Cl)c(CC(=O)O)c1 | 0.0535% [at 46 µM] (inactive) | –
5 | CC(=O)C(C)=O | 0.0148% (inactive) | –
6 | Cc1ccc(S(=O)(=O)NC(=O)NC2CCCCC2)cc1 | 0.563% [at 46 µM] (inactive) | –
7 | CC(C)(C)CCCCCCOC(=O)c1ccccc1C(=O)OCCCCCCC(C)(C)C | -0.386% (inactive) | –
8 | CN1C(CSCC(F)(F)F)Nc2cc(Cl)c(S(N)(=O)=O)cc2S1(=O)=O (stereo not given) | -0.185% [at 46 µM] (inactive) | –
9 | CNS(=O)(=O)c1cc(C(=O)N2CCC(CCN3C4CCC3CC(n3c(C)nc5ccccc53)C4)(c3cccc(F)c3)CC2)c(Cl)cc1F (stereo not given) | 0.0555% (inactive) | –
10 | CC(=O)NCCO | -0.0153% (inactive) | –
11 | Cc1ccc(N(CCO)CCO)cc1 | 0.0159% (inactive) | –
12 | CC(C)C(O)C(C)(C)CO (stereo not given) | 0.0423% [at 95.7 µM] (inactive) | –
13 | O=C(O)CCS | 0.0151% [at 95.7 µM] (inactive) | –
14 | CSCC[C@H](NC(=O)[C@H](Cc1c[nH]c2ccccc12)NC(=O)CCNC(=O)OC(C)(C)C)C(=O)N[C@@H](CC(=O)O)C(=O)N[C@@H](Cc1ccccc1)C(N)=O | -0.0686% [at 46 µM] (inactive) | –
15 | COC1CCC=CO1 (stereo not given) | 0.0911% (inactive) | –
16 | CC(C)(O)CCc1ccccc1 | -0.0577% (inactive) | –
17 | O=C(Nc1ccc(C(=O)O)c(O)c1)c1ccccc1 | 0.192% [at 46 µM] (inactive) | –
18 | O=C(O)CO | -0.991% (inactive) | –
19 | CNc1c2c(nn1C)CCCC2 | -0.0408% [at 46 µM] (inactive) | –
20 | Cc1cc([N+](=O)[O-])ccc1N | 0.0192% (inactive) | –

Row | SMILES | fluorescence, relative to Rose Bengal | outcome
21 | O=C(Oc1ccccc1)c1ccc2ccccc2c1O | 0.0157% (inactive) | –
22 | CC(=O)NNC(C)=O | 0.198% [at 95.7 µM] (inactive) | –
23 | CC/C=C\C/C=C\C/C=C\CCCCCCCC(=O)OCC | 0.12% [at 95.7 µM] (inactive) | –
24 | COc1cc(NS(=O)(=O)c2ccc(N)cc2)nc(C)n1 | 0.227% [at 46 µM] (inactive) | –
25 | COC(OC)OC | -0.359% (inactive) | –
26 | CC(=O)OCCC(C)CC(C)(C)C (stereo not given) | -0.0733% (inactive) | –
27 | CC(C)OC(=O)c1ccccc1C(=O)OC(C)C | 0.0297% (inactive) | –
28 | COc1ccc(CCN(C)CCCN2CCc3cc(OC)c(OC)cc3CC2=O)cc1OC | -0.617% [at 46 µM] (inactive) | –
29 | COc1ccc(C(=O)NCc2ccc(OCCN(C)C)cc2)cc1OC | -0.0284% [at 46 µM] (inactive) | –
30 | O=C(O)CCCc1c[nH]c2ccccc12 | 0.0246% (inactive) | –
31 | O=C1OC(=O)c2c(Br)c(Br)c(Br)c(Br)c21 | -0.136% (inactive) | –
32 | COC(CC(C)CCCC(C)(C)O)OC (stereo not given) | -0.173% (inactive) | –
33 | CCN(CC)CCNC(=O)c1cc(Cl)c(N)cc1OC | 0.0148% [at 46 µM] (inactive) | –
34 | CCCC(=O)OC(=O)CCC | -0.038% [at 95.7 µM] (inactive) | –
35 | O=C(O)CCC(=O)c1ccc(-c2ccccc2)cc1 | 0.795% [at 18.6 µM] (inactive) | –
36 | C/C(C=O)=C\c1ccccc1 | -0.165% (inactive) | –
37 | CN(C)CC/C=C1\c2ccccc2Sc2ccc(Cl)cc21 | -0.0797% [at 46 µM] (inactive) | –
38 | CC1C(C)(C)C2=C(C(=O)CCC2)C1(C)C (stereo not given) | 0.201% (inactive) | –
39 | BrC(Br)C(Br)Br | 0.0995% (inactive) | –
40 | CCCCCCCCCCCC(=O)OCC(O)CO (stereo not given) | – | inactive

Source: PubChem BioAssay (Tox21)
